This is an account of results in PubChem BioAssay (EPA / NIEHS).

Molecules are shown by their SMILES. The source made the active and inactive calls. Rule for the calls: active = hit-call score of the fitted dose curve at least 0.9, where 1 is the maximum; inactive = score below 0.9.

Read-out in the test: C-C motif chemokine 2 (Homo sapiens) (UniProt P13500)
Put plainly: BSK_KF3CT_MCP1: BioMAP Diversity Plus: KF3CT Assay for Monocyte Chemoattractant Protein 1 (MCP1/CCL2) Biomarker Activity (AID 2283073). The settings on record: primary human keratinocytes with fibroblasts; actives raise or lower the signal. The procedure:
BSK_KF3CT is a cell-based, multiplexed-readout assay that uses keratinocytes and foreskin fibroblasts, a human skin primary cell co-culture, with measurements taken at 24 hours after chemical dosing in a 96-well plate.BSK_KF3CT_MCP1 is an assay component measured in the BSK_KF3CT assay. It measures MCP-1 antibody related to regulation of gene expression using ELISA technology.Data from the assay component BSK_KF3CT_MCP1 was analyzed into 1 assay endpoint. This assay endpoint, BSK_KF3CT_MCP1, was analyzed with bidirectional fitting relative to DMSO as the negative control and baseline of activity. Using a type of binding reporter, gain or loss-of-signal activity can be used to understand changes in the signaling as they relate to the gene CCL2. Furthermore, this assay endpoint can be referred to as a primary readout, because this assay has produced multiple assay endpoints where this one serves a signaling function. To generalize the intended target to other relatable targets, this assay endpoint is annotated to the cytokine intended target family, where the subfamily is chemotactic factor.
The levels of cell surface (or secreted, indicated by the prefix "s") biomarker endpoints were measured by ELISA. Overt cytotoxicity to cells in confluent adherent cultures (all systems other than the BT system) was assessed by measuring total protein levels using sulforhodamine B (SRB) staining in parallel cultures at the time of biomarker measurements, indicated as SRB endpoints. For proliferation assays for adherent cell types, individual cell types are cultured at sub-confluence and relative cell numbers quantified by SRB staining at time points optimized for each system (48 h: 3C and CASM3C systems; 72 h: BT and HDF3CGF systems; 96 h: SAg system). SRB was performed by staining cells with 0.1% SRB after fixation with 10% TCA and reading wells at 560 nm.Viability and proliferation of PBMC (T cells) was quantified by Alamar Blue reduction for the SAg and BT systems. For PBMC viability (referred to as PBMC Cytotoxicity within the assay endpoint names), cells were plated (75,000/well in a 96-well plate) and then chemical samples added for 1 h before addition of activators, SEB and TSST-1 (20 ng/mL final concentration each). Cells were incubated for 90 h. Then, Alamar Blue (20 uL/well) (Invitrogen, Cat DAL1100) was added for 6 h, and the plates were read with a fluorescence microplate reader at 546/580 nm (excitation/emission). For PBMC proliferation, cells were plated and activated as above but incubated for only 16 h prior to addition of Alamar Blue. Plates were read after 6 h.
`CC1(C)C(C=C(Cl)Cl)C1C(=O)OC(C#N)c1cccc(Oc2ccccc2)c1` (stereo not given): the outcome was inactive.
The same measure, in the same setting: the value for `CCOP(=S)(OCC)Oc1nc(Cl)n(C(C)C)n1` was “inactive”.
The same measure, in the same setting: the value for `CCSC(=O)N1CCCCCC1` was “inactive”.
With `CNC(=O)N(C)c1nnc(C(C)(C)C)s1`, the outcome was inactive.
Still for that read-out and setting: the value for `Cc1nc(N(C)C)nc(OC(=O)N(C)C)c1C` was “inactive”; that for `COP(=S)(OC)SCn1nnc2ccccc2c1=O` was “inactive”.
With `CC1(C)CON(Cc2ccccc2Cl)C1=O`, the result was inactive.
Turning to `COC(=O)NS(=O)(=O)c1ccc(N)cc1`, the outcome was inactive.
Take `CO/N=C(/C1=NOCCO1)c1ccccc1Oc1ncnc(Oc2ccccc2Cl)c1F`: the AC50 was 28.6 µM (active).
Same read-out and setting: the value for `O=C1C2CC=CCC2C(=O)N1SC(Cl)(Cl)Cl` (stereo not given) was 11.8 µM (active).
For the molecule `CC1(C)C(C(=O)OC(C#N)c2cccc(Oc3ccccc3)c2)C1(C)C` (stereo not given), the outcome was inactive.
Same read-out and setting: the value for `COc1cc(Cl)c(OC)cc1Cl` was “inactive”; that for `COc1ccc(-c2ccccc2)cc1NNC(=O)OC(C)C` was “inactive”; that for `COc1cc(OC)nc(NC(=O)NS(=O)(=O)c2ncccc2OCC(F)(F)F)n1` was “inactive”.
With `Nc1c(Cl)c(F)nc(OCC(=O)O)c1Cl`, the result was inactive.
With `COCc1cnc(C2=NC(C)(C(C)C)C(=O)N2)c(C(=O)O)c1` (stereo not given), the result was inactive.
Take `CCCN(CC)CC1COC2(CCC(C(C)(C)C)CC2)O1` (stereo not given): the half-maximal activity concentration (AC50) is 0.739 µM (active).
`CCOc1nc(F)cc2nc(S(=O)(=O)Nc3c(Cl)cccc3Cl)nn12`: the result was inactive.
Same read-out and setting: the value for `COC(=O)c1c(C(F)F)nc(C(F)(F)F)c(C2=NCCS2)c1CC(C)C` was “inactive”.
`CC(C)N1C(=O)c2ccccc2NS1(=O)=O`: the AC50 was 0.535 µM (active).
Consider `CC(C)(C)C(=O)C(Oc1ccc(Cl)cc1)n1cncn1` (stereo not given), for which the result was inactive.
Same read-out and setting: the result for `CC(C)N1C(=O)N(c2ccccc2)CSC1=NC(C)(C)C` reads “inactive”; that for `Nc1c(Cl)c(Cl)nc(C(=O)O)c1Cl`, “inactive”.
With `Cn1c(-c2ccccc2)cc(-c2ccccc2)[n+]1C`, the outcome was inactive.
Regarding `Cc1cc(C)nc(Nc2ccccc2)n1`, the outcome was inactive.
Same read-out and setting: the value for `COCC(=O)N(c1c(C)cccc1C)C(C)C(=O)OC` (stereo not given) was “inactive”.
Still for that read-out and setting: the result for `CCCCC(O)(Cn1cncn1)c1ccc(Cl)cc1Cl` (stereo not given) reads “inactive”.
On the same count and under the same terms, the result for `CCC(C)n1c(=O)[nH]c(C)c(Br)c1=O` (stereo not given) reads “inactive”.
Turning to `OC(c1ccc(Cl)cc1)(c1ccc(Cl)cc1)C(Cl)(Cl)Cl`, the AC50 is 11 µM (active).
Consider `Cc1ccc(N=CN(C)C=Nc2ccc(C)cc2C)c(C)c1`, for which the result was inactive.
Still for that read-out and setting: the value for `CCN(CC)C(=O)C(C)Oc1cccc2ccccc12` (stereo not given) was “inactive”.
Turning to `CN/C(=N\[N+](=O)[O-])NCc1cnc(Cl)s1`, the result was inactive.
Still for that read-out and setting: the result for `CNC(=O)Oc1cccc2ccccc12` reads “inactive”.
Consider `CCOc1cc(C(C)(C)C)ccc1C1COC(c2c(F)cccc2F)=N1` (stereo not given), for which the half-maximal activity concentration (AC50) is 20 µM (active).
As to `Nc1cnn(-c2ccccc2)c(=O)c1Cl`, the outcome was inactive.
On the same count and under the same terms, the result for `C=C(C)CN(CC)c1c([N+](=O)[O-])cc(C(F)(F)F)cc1[N+](=O)[O-]` reads “inactive”; that for `COP(=S)(OC)Oc1ccc([N+](=O)[O-])c(C)c1`, “inactive”.
With `N#Cc1c(Cl)cccc1Cl`, the result was inactive.
As to `CC(C)=CC1C(C(=O)OCc2coc(Cc3ccccc3)c2)C1(C)C` (stereo not given), the outcome was inactive.
As to `CCNP(=S)(OC)O/C(C)=C/C(=O)OC(C)C` (stereo not given), the concentration at half-maximal activity (AC50) was 0.733 µM (active).
